# Measurements published in ChEMBL document CHEMBL2218924, “A broad activity screen in support of a chemogenomic map for kinase signalling research and drug discovery” (Biochem J, 2013).
# Assays:
# [1] = molecular target: T1, Serine/threonine-protein kinase 17A (Homo sapiens) (UniProt Q9UEE5); conditions: at 10 µM
# T1 sequence (whole entry): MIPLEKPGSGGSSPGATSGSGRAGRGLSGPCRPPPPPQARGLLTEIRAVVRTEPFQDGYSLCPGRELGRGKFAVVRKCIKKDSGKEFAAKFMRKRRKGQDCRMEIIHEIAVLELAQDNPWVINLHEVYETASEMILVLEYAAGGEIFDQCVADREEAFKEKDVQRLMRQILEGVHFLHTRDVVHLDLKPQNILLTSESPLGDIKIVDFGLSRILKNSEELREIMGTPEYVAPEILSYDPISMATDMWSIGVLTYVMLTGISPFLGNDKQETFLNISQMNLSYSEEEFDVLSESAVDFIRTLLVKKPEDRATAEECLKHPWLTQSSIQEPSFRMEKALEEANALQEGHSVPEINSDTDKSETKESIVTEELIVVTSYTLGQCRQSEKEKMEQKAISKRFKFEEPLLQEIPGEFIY
# [2] = molecular target: T2, Dual specificity tyrosine-phosphorylation-regulated kinase 2 (Homo sapiens) (UniProt Q92630); conditions: at 1 µM
# T2 sequence (whole entry): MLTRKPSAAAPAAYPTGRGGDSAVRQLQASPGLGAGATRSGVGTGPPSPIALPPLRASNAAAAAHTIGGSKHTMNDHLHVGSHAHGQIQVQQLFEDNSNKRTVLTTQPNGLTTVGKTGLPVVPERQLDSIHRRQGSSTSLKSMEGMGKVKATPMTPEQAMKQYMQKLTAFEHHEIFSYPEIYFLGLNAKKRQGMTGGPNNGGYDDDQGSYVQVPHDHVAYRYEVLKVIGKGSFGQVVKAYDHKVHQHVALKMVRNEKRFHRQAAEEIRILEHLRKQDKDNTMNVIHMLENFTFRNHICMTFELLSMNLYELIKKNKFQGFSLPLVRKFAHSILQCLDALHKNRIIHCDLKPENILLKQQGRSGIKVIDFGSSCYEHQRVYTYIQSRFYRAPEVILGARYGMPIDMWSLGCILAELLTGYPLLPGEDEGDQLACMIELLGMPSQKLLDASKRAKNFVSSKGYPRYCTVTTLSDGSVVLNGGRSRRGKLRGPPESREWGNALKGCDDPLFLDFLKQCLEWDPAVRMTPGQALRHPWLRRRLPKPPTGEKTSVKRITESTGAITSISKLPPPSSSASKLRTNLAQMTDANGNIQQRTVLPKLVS
# [3] = molecular target: T2, Dual specificity tyrosine-phosphorylation-regulated kinase 2 (Homo sapiens); conditions: at 10 µM
# [4] = molecular target: T3, Ephrin type-A receptor 1 (Homo sapiens) (UniProt P21709); conditions: at 1 µM
# T3 sequence (whole entry): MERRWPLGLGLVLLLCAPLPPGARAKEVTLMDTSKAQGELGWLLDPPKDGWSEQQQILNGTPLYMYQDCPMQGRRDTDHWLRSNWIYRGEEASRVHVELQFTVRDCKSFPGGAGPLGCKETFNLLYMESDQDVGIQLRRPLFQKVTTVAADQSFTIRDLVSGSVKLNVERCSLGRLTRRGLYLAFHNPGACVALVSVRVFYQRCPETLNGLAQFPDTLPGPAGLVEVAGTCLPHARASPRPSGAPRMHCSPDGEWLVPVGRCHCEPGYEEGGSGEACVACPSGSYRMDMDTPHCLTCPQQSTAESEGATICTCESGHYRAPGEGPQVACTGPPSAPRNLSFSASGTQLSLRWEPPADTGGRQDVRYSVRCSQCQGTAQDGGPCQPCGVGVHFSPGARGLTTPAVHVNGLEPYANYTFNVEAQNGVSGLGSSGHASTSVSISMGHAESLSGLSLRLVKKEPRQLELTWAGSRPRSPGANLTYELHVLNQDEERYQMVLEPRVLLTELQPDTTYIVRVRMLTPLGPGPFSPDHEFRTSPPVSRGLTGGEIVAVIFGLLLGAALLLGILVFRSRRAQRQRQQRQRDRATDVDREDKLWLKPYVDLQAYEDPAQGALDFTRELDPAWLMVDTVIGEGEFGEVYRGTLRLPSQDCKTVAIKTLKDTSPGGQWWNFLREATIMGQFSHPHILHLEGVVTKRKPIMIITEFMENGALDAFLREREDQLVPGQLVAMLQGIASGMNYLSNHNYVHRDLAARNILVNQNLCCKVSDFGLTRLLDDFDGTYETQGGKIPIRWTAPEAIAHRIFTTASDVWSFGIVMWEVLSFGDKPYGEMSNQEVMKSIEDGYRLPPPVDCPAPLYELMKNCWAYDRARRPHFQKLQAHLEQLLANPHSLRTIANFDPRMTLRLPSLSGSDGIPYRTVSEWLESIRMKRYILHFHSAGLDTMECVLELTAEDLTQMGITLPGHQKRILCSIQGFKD
# [5] = molecular target: T3, Ephrin type-A receptor 1 (Homo sapiens); conditions: at 10 µM
# [6] = molecular target: Ephrin type-A receptor 2 (Homo sapiens) (UniProt P29317); conditions: at 1 µM
# Ephrin type-A receptor 2 (Homo sapiens), sequence (P29317 whole entry): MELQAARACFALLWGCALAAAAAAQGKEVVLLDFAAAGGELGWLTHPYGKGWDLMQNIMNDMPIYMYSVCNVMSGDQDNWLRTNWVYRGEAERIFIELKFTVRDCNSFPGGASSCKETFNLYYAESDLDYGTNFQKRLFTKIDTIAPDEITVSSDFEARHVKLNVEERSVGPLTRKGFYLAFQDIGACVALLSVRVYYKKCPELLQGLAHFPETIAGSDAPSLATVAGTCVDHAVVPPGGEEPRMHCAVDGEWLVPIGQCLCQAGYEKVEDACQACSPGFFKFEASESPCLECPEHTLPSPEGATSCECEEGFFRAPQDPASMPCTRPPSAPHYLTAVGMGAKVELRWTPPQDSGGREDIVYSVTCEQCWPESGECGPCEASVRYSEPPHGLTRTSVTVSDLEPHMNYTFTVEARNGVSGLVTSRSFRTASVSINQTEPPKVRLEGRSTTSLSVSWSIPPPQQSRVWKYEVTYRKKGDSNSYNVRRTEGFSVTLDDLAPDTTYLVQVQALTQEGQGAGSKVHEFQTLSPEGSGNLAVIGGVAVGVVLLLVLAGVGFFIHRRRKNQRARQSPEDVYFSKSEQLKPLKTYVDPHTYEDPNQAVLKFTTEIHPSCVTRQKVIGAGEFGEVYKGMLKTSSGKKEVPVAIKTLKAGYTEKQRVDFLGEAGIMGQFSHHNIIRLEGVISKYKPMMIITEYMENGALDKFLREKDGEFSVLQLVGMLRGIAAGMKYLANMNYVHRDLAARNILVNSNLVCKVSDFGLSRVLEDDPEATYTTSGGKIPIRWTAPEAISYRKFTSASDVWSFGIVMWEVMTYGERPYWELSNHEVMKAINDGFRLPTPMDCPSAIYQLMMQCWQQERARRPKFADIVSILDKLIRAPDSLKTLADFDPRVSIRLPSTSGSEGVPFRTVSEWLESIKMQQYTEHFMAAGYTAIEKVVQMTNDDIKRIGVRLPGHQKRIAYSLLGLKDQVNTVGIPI
# [7] = molecular target: Ephrin type-A receptor 2 (Homo sapiens) (UniProt P29317); conditions: at 10 µM
# [8] = molecular target: T4, Ephrin type-A receptor 3 (Homo sapiens) (UniProt P29320); conditions: at 1 µM
# T4 sequence (whole entry): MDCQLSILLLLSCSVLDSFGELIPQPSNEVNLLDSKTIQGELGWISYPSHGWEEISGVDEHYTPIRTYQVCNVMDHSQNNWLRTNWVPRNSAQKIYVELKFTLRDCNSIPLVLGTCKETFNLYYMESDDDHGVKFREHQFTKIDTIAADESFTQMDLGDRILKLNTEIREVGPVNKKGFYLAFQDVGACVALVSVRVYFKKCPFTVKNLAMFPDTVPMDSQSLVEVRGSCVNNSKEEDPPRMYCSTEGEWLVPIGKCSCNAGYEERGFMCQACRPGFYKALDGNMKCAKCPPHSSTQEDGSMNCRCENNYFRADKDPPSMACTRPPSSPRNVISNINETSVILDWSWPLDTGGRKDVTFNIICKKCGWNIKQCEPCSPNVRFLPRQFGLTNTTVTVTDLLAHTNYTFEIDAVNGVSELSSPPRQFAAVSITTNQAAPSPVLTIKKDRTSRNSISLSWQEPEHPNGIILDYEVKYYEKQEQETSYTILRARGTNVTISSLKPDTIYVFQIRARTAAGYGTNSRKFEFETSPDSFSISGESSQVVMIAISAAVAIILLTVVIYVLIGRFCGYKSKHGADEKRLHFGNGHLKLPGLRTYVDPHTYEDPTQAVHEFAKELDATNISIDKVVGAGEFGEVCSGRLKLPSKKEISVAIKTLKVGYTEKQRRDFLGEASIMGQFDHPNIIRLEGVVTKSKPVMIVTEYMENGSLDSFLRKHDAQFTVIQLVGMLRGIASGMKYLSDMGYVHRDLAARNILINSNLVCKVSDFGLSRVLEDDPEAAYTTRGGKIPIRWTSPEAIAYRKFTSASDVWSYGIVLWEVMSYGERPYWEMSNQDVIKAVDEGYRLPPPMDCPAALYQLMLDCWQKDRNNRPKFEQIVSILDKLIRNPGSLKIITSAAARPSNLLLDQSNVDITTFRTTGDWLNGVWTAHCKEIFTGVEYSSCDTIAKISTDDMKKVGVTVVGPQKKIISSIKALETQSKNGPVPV
# [9] = molecular target: Epidermal growth factor receptor (Homo sapiens) (UniProt P00533); conditions: at 1 µM
# Epidermal growth factor receptor (Homo sapiens), sequence (P00533 whole entry): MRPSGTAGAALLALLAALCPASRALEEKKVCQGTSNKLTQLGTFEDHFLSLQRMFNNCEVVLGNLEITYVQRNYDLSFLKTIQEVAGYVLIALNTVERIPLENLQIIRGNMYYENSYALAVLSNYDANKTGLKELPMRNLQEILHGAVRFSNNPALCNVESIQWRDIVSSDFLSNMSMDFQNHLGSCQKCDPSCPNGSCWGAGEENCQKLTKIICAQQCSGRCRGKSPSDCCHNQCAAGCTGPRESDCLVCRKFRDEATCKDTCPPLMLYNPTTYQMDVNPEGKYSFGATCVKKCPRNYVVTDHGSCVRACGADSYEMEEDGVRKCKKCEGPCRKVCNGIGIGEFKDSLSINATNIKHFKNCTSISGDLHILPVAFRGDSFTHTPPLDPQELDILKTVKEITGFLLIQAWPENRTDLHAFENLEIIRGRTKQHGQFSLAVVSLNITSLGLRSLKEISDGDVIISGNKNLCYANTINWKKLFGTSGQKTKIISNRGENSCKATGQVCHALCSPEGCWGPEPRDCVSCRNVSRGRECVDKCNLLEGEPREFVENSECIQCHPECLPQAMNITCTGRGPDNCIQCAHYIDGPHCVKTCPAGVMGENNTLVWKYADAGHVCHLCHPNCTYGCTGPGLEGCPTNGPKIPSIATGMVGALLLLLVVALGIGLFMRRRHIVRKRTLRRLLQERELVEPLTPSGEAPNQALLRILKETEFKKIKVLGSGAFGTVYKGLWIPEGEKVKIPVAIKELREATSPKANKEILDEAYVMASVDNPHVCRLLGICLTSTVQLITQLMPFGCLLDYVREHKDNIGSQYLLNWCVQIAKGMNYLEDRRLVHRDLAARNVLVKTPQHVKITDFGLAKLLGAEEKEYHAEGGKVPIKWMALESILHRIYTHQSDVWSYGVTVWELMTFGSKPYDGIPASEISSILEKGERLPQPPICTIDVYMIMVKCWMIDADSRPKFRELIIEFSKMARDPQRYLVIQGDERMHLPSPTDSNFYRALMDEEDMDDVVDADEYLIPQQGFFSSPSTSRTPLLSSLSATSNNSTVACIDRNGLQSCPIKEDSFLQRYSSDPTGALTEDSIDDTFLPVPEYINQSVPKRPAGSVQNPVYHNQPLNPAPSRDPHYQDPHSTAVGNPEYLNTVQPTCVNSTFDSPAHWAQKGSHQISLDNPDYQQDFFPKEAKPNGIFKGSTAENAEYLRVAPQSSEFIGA
# [10] = molecular target: Epidermal growth factor receptor (Homo sapiens) (UniProt P00533); conditions: at 10 µM
SMILES,residual activity [1],residual activity [2],residual activity [3],residual activity [4],residual activity [5],residual activity [6],residual activity [7],residual activity [8],residual activity [9],residual activity [10]
CC(C)(C)n1nc(Cc2cccc3ccccc23)c2c(N)ncnc21,103%,109%,99%,7%,-1%,33%,1%,63%,–,–
Fc1ccc(-c2nc3n(c2-c2ccncc2)CCS3)cc1,91%,–,91%,–,–,99%,87%,–,–,–
NC(=O)c1cccc(-c2cc(Nc3ccc(OC(F)(F)F)cc3)ncn2)c1,145%,–,91%,–,96%,–,–,–,–,–
Oc1cccc(-c2nc(N3CCOCC3)c3oc4ncccc4c3n2)c1,86%,94%,98%,91%,–,–,–,–,119%,119%
Nc1ncnc2c1c(-c1ccc(Oc3ccccc3)cc1)cn2C1CCCC1,104%,91%,82%,72%,18%,100%,55%,101%,–,–
Nc1ncnc2c1cnn2-c1ccccc1,68%,85%,44%,85%,88%,–,–,100%,–,–
O=C1NC(=O)c2c1c1c3ccccc3[nH]c1n1cncc21,6%,68%,57%,74%,50%,87%,86%,91%,–,–
O=C1Cc2c([nH]c3ccc(Br)cc23)-c2ccccc2N1,39%,92%,45%,91%,78%,–,–,83%,–,–
CSc1nc(-c2ccc(F)cc2)c(-c2ccnc(NC(C)c3ccccc3)c2)[nH]1 (stereo unspecified),72%,–,86%,101%,78%,87%,–,–,–,–
Nc1ncnc2[nH]nc(Nc3ccc(F)cc3)c12,16%,79%,30%,43%,–,–,50%,–,–,–
O=C(Nc1nc2ccccc2n1CCN1CCOCC1)c1cccc([N+](=O)[O-])c1,53%,102%,88%,80%,123%,–,–,104%,–,–
O=C(c1cc2cc(O)ccc2[nH]1)c1cc2cc(O)ccc2[nH]1,2%,81%,47%,83%,47%,–,–,–,–,–
O=c1cc(N2CCNCC2)oc2c(-c3ccccc3)cccc12,66%,87%,94%,91%,100%,99%,97%,91%,–,–
CCN(CC)CCNC(=O)c1c(C)[nH]c(/C=C2\C(=O)Nc3ccc(Cl)cc32)c1C,2%,78%,37%,82%,37%,–,73%,–,–,–
O=C1Nc2ccc(Cl)cc2/C1=C/c1cc(Cl)c(O)c(Cl)c1,17%,83%,70%,84%,87%,99%,76%,91%,–,–
CCCCc1c(-c2ccc(O)cc2)[nH]c2nccnc12,44%,85%,34%,29%,47%,82%,60%,72%,–,–
O=C(O)/C=C/c1cc(Br)c(Br)c(Br)c1Br,39%,92%,38%,104%,91%,–,–,101%,–,–
Cn1c2ccccc2c2c3c(c4c5ccccc5n(CCC#N)c4c21)CNC3=O,36%,76%,66%,–,–,–,–,–,–,–
O=C1C(Cl)=C(N2C(=O)CCC2=O)C(=O)c2ccccc21,82%,100%,92%,–,84%,93%,–,85%,–,–
Nc1nccc(-c2c(-c3ccc(F)cc3)ncn2C2CCNCC2)n1,21%,83%,40%,119%,45%,–,–,–,–,84%
Nc1n[nH]c2nc3ccccc3nc12,50%,92%,41%,87%,83%,–,–,98%,–,–
COc1ccc(-c2cnc3c(-c4ccsc4)cnn3c2)cc1,98%,100%,94%,–,–,–,–,–,–,–
O=c1cc(N2CCOCC2)oc2c1ccc1ccccc12,71%,97%,65%,91%,87%,–,95%,92%,–,–
COc1cc2nccc(Oc3ccc(NC(=S)NC(=O)c4ccccc4C)cc3)c2cc1OC,92%,–,91%,46%,24%,91%,55%,98%,–,–
c1ccc(-c2cnc(Nc3ccc(OCCN4CCCC4)cc3)s2)cc1,4%,–,62%,77%,60%,–,–,104%,–,–
COc1cc2ncnc(Nc3cccc(Cl)c3)c2cc1OC,48%,–,–,42%,7%,89%,37%,–,-5%,-3%
O=C1Cc2c([nH]c3ccc([N+](=O)[O-])cc23)-c2ccccc2N1,7%,54%,71%,109%,103%,–,–,–,–,–
N#Cc1c(NC(=O)c2cccc3ccccc23)sc2c1CCCC2,134%,–,–,–,–,–,–,–,–,–
O=C(Nc1ccc(Cl)cc1)c1ccccc1NCc1ccncc1,99%,–,–,–,–,–,–,–,–,–
N#C/C(=C1/Nc2ccccc2S1)c1ccnc(NCCc2cccnc2)n1,37%,19%,2%,–,–,–,–,–,–,–
